Assay results from PubChem BioAssay (NCI).
About 79,000 compounds went through this panel and 15% of them were active in at least one assay; those are over-represented in the sample as a whole. The source made the active and inactive calls. Rule as the data show it: active = growth inhibition above about 70%; inactive = the rest.

Columns and labels:
[1] = NCI Yeast Anticancer Drug Screen. Data for the rad52 strain (AID 147);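 also: 0% = growth of vehicle-treated control cultures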; conditions: S. cerevisiae rad52 mutant growth inhibition, active compounds read high
Procedure, shortened: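 Here a repair-compromised yeast strain receives each compound; its growth is then quantified and normalised to vehicle-only controls.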

[2] = NCI Yeast Anticancer Drug Screen. Data for the wt1 strain (AID 149);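 also: 0% = growth of vehicle-treated wt1 cultures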; conditions: S. cerevisiae wt1 strain (SPY 50644) growth inhibition, active compounds read high
Procedure, shortened: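 Vehicle-normalised growth inhibition; strain wt1; compound exposure.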

[3] = NCI Yeast Anticancer Drug Screen. Data for the rad50EPP+ strain (AID 151);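 also: 0% = growth of vehicle-treated control cultures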; conditions: S. cerevisiae rad50 mutant strain, active compounds read high
Procedure, shortened: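 Read-out is yeast growth inhibition relative to vehicle; cells used were the rad50EPP+ strain.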

[4] = NCI Yeast Anticancer Drug Screen. Data for the mgt1 strain (AID 153); conditions: S. cerevisiae mgt1 mutant growth inhibition, active compounds read high
Procedure, shortened: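 Measured: inhibition of mgt1 yeast growth by compound, normalized to vehicle-treated cultures.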

[5] = NCI Yeast Anticancer Drug Screen. Data for the rad50 strain (AID 155);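 also: 0% = growth of vehicle-only cultures of the same strain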; conditions: S. cerevisiae rad50 strain growth inhibition, active compounds read high
Procedure, shortened: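 A DNA repair-deficient yeast mutant serves as the test organism; compound-induced growth inhibition is calculated against vehicle-treated cells.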

[6] = NCI Yeast Anticancer Drug Screen. Data for the mec2-1 strain (AID 157); conditions: S. cerevisiae mec2-1 strain, active compounds read high
Procedure, shortened: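 Using mec2-1 yeast: add compound, measure growth, express inhibition versus vehicle-treated cultures.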

[7] = NCI Yeast Anticancer Drug Screen. Data for the rad14 strain (AID 159);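 also: 0% = growth of vehicle-treated control cultures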; conditions: S. cerevisiae rad14 strain growth inhibition, active compounds read high
Procedure, shortened: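 Vehicle-treated cultures served as the baseline for growth inhibition of a DNA repair-mutant yeast strain exposed to each compound.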

[8] = NCI Yeast Anticancer Drug Screen. Data for the sgs1 mgt1 strain (AID 161);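 also: 0% = growth of cultures given vehicle only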; conditions: S. cerevisiae sgs1 mgt1 strain, active compounds read high
Procedure, shortened: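 Growth of a repair-deficient yeast mutant was monitored after compound treatment and expressed as inhibition relative to vehicle-treated cultures.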

[9] = NCI Yeast Anticancer Drug Screen. Data for the CLN2oe strain (AID 163);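 also: 0% = growth of vehicle-only control cultures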; conditions: S. cerevisiae CLN2oe strain, active compounds read high
Procedure, shortened: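 Whole-cell yeast growth assay. A strain engineered for altered cell-cycle control received compound, and inhibition relative to vehicle-treated cultures was recorded.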

[10] = NCI Yeast Anticancer Drug Screen. Data for the cln2 rad14 strain (AID 165);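 also: 0% = growth equal to vehicle treated cultures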; conditions: S. cerevisiae cln2 rad14 strain, active compounds read high
Procedure, shortened: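 Yeast strain cln2 rad14, bearing defects in cell cycle control and DNA repair, serves as the test system; values reflect growth inhibition compared with vehicle.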

[11] = NCI Yeast Anticancer Drug Screen. Data for the bub3 strain (AID 167); conditions: S. cerevisiae bub3 mutant strain, active compounds read high
Procedure, shortened: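 Inhibition values come from growth of compound-treated mutant yeast normalised to vehicle-treated controls.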

[12] = NCI Yeast Anticancer Drug Screen. Data for the wt2 strain (AID 169);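 also: 0% = growth of vehicle-treated yeast cultures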; conditions: S. cerevisiae wt2 strain growth inhibition, active compounds read high
Procedure, shortened: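 Treated yeast vs. vehicle-treated yeast: growth inhibition determined.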

[13] = NCI Yeast Anticancer Drug Screen. Data for the sgs1 strain (AID 173);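 also: 0% = growth of vehicle-only control cultures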; conditions: S. cerevisiae sgs1 mutant, active compounds read high
Procedure, shortened: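 A genetically defined yeast mutant is incubated with the test compound, and its growth is compared to that of the same strain given vehicle.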

[14] = NCI Yeast Anticancer Drug Screen. Data for the mlh1 rad18 strain (AID 175); conditions: S. cerevisiae mlh1 rad18 strain growth inhibition, active compounds read high
Procedure, shortened: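 Steps: expose repair-defective yeast to compound; measure growth; express inhibition against vehicle-treated controls.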

[15] = NCI Yeast Anticancer Drug Screen. Data for the rad18 strain (AID 177); conditions: S. cerevisiae rad18 mutant growth inhibition, active compounds read high
Procedure, shortened: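 Measured value is growth inhibition of a yeast strain bearing a DNA repair alteration, referenced to vehicle-treated cells.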

[16] = at 5.0 µM (retest, dose inferred, filed as 0.5)
[17] = at 50.0 µM (retest, dose inferred, filed as 5.0)

Question: Which growth inhibition ([1]; at 1.2 µM) does the source give for Cn1cnc(N)c1C(=N)[Se] here?
Answer: 7% (inactive)

Question: What about the growth inhibition ([1]; at 3.7 µM) of the same molecule?
Answer: 26% (inactive)

Question: What about the growth inhibition ([1]; at 11.0 µM) of the same molecule?
Answer: 70% (active)

Question: And the growth inhibition ([1]; at 33.0 µM)?
Answer: 95% (active)

Question: And the growth inhibition ([1]; at 100.0 µM)?
Answer: 95% (active)

Question: And the growth inhibition ([2]; at 1.2 µM)?
Answer: -1% (inactive)

Question: And the growth inhibition ([2]; at 3.7 µM)?
Answer: 3% (inactive)

Question: And the growth inhibition ([2]; at 11.0 µM)?
Answer: 10% (inactive)

Question: What about the growth inhibition ([2]; at 33.0 µM) of the same molecule?
Answer: 47% (inactive)

Question: What about the growth inhibition ([2]; at 100.0 µM) of the same molecule?
Answer: 80% (active)

Question: And the growth inhibition ([3]; at 1.2 µM)?
Answer: 66% (inactive)

Question: What about the growth inhibition ([3]; at 3.7 µM) of the same molecule?
Answer: 90% (active)

Question: What about the growth inhibition ([3]; at 11.0 µM) of the same molecule?
Answer: 98% (active)

Question: What about the growth inhibition ([3]; at 33.0 µM) of the same molecule?
Answer: 98% (active)

Question: What about the growth inhibition ([3]; at 100.0 µM) of the same molecule?
Answer: 95% (active)

Question: What about the growth inhibition ([4]; at 1.2 µM) of the same molecule?
Answer: 1% (inactive)

Question: And the growth inhibition ([4]; at 3.7 µM)?
Answer: -1% (inactive)

Question: What about the growth inhibition ([4]; at 11.0 µM) of the same molecule?
Answer: 4% (inactive)

Question: What about the growth inhibition ([4]; at 33.0 µM) of the same molecule?
Answer: 44% (inactive)

Question: And the growth inhibition ([4]; at 100.0 µM)?
Answer: 57% (inactive)

Question: What about the growth inhibition ([5]; at 1.2 µM) of the same molecule?
Answer: 27% (inactive)

Question: And the growth inhibition ([5]; at 3.7 µM)?
Answer: 59% (inactive)

Question: What about the growth inhibition [5, 16] of the same molecule?
Answer: -44% (inactive)

Question: And the growth inhibition ([5]; at 11.0 µM)?
Answer: 93% (active)

Question: What about the growth inhibition ([5]; at 33.0 µM) of the same molecule?
Answer: 95% (active)

Question: And the growth inhibition [5, 17]?
Answer: 89% (active)

Question: What about the growth inhibition ([5]; at 50.0 µM) of the same molecule?
Answer: 96.5% (active)

Question: What about the growth inhibition ([5]; at 100.0 µM) of the same molecule?
Answer: 93% (active)

Question: What about the growth inhibition ([6]; at 1.2 µM) of the same molecule?
Answer: -2% (inactive)

Question: And the growth inhibition ([6]; at 3.7 µM)?
Answer: 0% (inactive)

Question: And the growth inhibition [6, 16]?
Answer: -46% (inactive)

Question: And the growth inhibition ([6]; at 11.0 µM)?
Answer: 48% (inactive)

Question: What about the growth inhibition ([6]; at 33.0 µM) of the same molecule?
Answer: 93% (active)

Question: What about the growth inhibition [6, 17] of the same molecule?
Answer: 50% (inactive)

Question: And the growth inhibition ([6]; at 50.0 µM)?
Answer: 86.5% (active)

Question: What about the growth inhibition ([6]; at 100.0 µM) of the same molecule?
Answer: 93% (active)

Question: And the growth inhibition ([7]; at 1.2 µM)?
Answer: 9% (inactive)

Question: And the growth inhibition ([7]; at 3.7 µM)?
Answer: 15% (inactive)

Question: And the growth inhibition ([7]; at 11.0 µM)?
Answer: 46% (inactive)

Question: And the growth inhibition ([7]; at 33.0 µM)?
Answer: 91% (active)

Question: And the growth inhibition ([7]; at 100.0 µM)?
Answer: 94% (active)

Question: And the growth inhibition [8, 16]?
Answer: -61% (inactive)

Question: What about the growth inhibition [8, 17] of the same molecule?
Answer: -32% (inactive)

Question: And the growth inhibition ([8]; at 50.0 µM)?
Answer: 13.3% (inactive)

Question: What about the growth inhibition ([9]; at 1.2 µM) of the same molecule?
Answer: 1% (inactive)

Question: And the growth inhibition ([9]; at 3.7 µM)?
Answer: -2% (inactive)

Question: What about the growth inhibition ([9]; at 11.0 µM) of the same molecule?
Answer: -3% (inactive)

Question: And the growth inhibition ([9]; at 33.0 µM)?
Answer: 11% (inactive)

Question: What about the growth inhibition ([9]; at 100.0 µM) of the same molecule?
Answer: 28% (inactive)

Question: And the growth inhibition [10, 16]?
Answer: -60% (inactive)

Question: What about the growth inhibition [10, 17] of the same molecule?
Answer: -40% (inactive)

Question: What about the growth inhibition ([10]; at 50.0 µM) of the same molecule?
Answer: -53.6% (inactive)

Question: And the growth inhibition ([11]; at 1.2 µM)?
Answer: 4% (inactive)

Question: And the growth inhibition ([11]; at 3.7 µM)?
Answer: 15% (inactive)

Question: What about the growth inhibition [11, 16] of the same molecule?
Answer: -67% (inactive)

Question: What about the growth inhibition ([11]; at 11.0 µM) of the same molecule?
Answer: 80% (active)

Question: What about the growth inhibition ([11]; at 33.0 µM) of the same molecule?
Answer: 97% (active)

Question: What about the growth inhibition [11, 17] of the same molecule?
Answer: 64% (inactive)

Question: What about the growth inhibition ([11]; at 50.0 µM) of the same molecule?
Answer: 78.2% (active)

Question: And the growth inhibition ([11]; at 100.0 µM)?
Answer: 94% (active)

Question: What about the growth inhibition ([12]; at 1.2 µM) of the same molecule?
Answer: 10% (inactive)

Question: What about the growth inhibition ([12]; at 3.7 µM) of the same molecule?
Answer: 25% (inactive)

Question: And the growth inhibition ([12]; at 11.0 µM)?
Answer: 59% (inactive)

Question: And the growth inhibition ([12]; at 33.0 µM)?
Answer: 77% (active)

Question: And the growth inhibition ([12]; at 100.0 µM)?
Answer: 87% (active)

Question: And the growth inhibition ([13]; at 1.2 µM)?
Answer: 2% (inactive)

Question: What about the growth inhibition ([13]; at 3.7 µM) of the same molecule?
Answer: -1% (inactive)

Question: What about the growth inhibition ([13]; at 11.0 µM) of the same molecule?
Answer: 40% (inactive)

Question: And the growth inhibition ([13]; at 33.0 µM)?
Answer: 84% (active)

Question: And the growth inhibition ([13]; at 100.0 µM)?
Answer: 92% (active)

Question: And the growth inhibition [14, 16]?
Answer: -126% (inactive)

Question: And the growth inhibition [14, 17]?
Answer: 84% (active)

Question: And the growth inhibition ([14]; at 50.0 µM)?
Answer: 80.5% (active)

Question: What about the growth inhibition ([15]; at 1.2 µM) of the same molecule?
Answer: -9% (inactive)

Question: And the growth inhibition ([15]; at 3.7 µM)?
Answer: 7% (inactive)

Question: What about the growth inhibition ([15]; at 11.0 µM) of the same molecule?
Answer: 58% (inactive)

Question: What about the growth inhibition ([15]; at 33.0 µM) of the same molecule?
Answer: 80% (active)

Question: What about the growth inhibition ([15]; at 100.0 µM) of the same molecule?
Answer: 91% (active)
